Screens deposited in PubChem by National Center for Advancing Translational Sciences (NCATS).
Shiga inhibitor – Shiga toxin inhibition; AID 2315; Vero cells, Shiga toxin protein synthesis inhibition reporter; actives 9.2% (n = 290,000); inhibition, % at 38.7 µM; in the data active means inhibition mostly above about 28%, no sharp cut-off; inactive means mostly below about 43%; further: 0% is about no effect
HCV inh – HCV inhibition; Huh7.5.1 HCVcc-Cre infection, luciferase reporter, 44 h; Potency, µM (highest dose often 41.8 µM), inactives show top-dose activity change, negative = inhibition, hits mostly inhibitors; actives 3.4% (n = 340,000); AID 651820; further: potency means the concentration at half of the fitted maximal effect; on the % scale 0 is the no-effect control and ±100 the full control effect
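Antiviral activity was scored by luciferase reporter output from cells infected with HCVcc-Cre (~0.5 moi) in presence of compound, 44 h infection period, cells seeded 1,000/well 4 h prior.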
Pf growth 96h – P. falciparum growth inhibition at 96 hour, primary screen for plastid delayed-death inhibitors. P. falciparum luciferase reporter growth, 96 h. Potency, µM (highest dose often 28.7 µM), for the others: at the highest dose activity change, negative = inhibition, actives largely listed as inhibitors. actives 6.9% (n = 320,000). AID 504834; further: potency means the concentration at half of the fitted maximal effect; on the % scale 0 is the no-effect control and ±100 the full control effect
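Infected RBCs, 2% Hct / 0.05% parasitemia final; luciferase-reporter P. falciparum; cpd 96 h, 37 C, 5% CO2; luciferase detection reagent; luminescence.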
HCMV antiviral – blocks human cytomegalovirus replication | HFF cells, HCMV-luciferase reporter, 72 h; hits give low values | activity change, negative = inhibition, % at 57.5 µM | actives 4.5% (n = 410,000) | AID 1259415; in the data active means activity change below about -60%; inconclusive means no clear call, values can overlap the other calls; inactive means above about -39%; further: on the % scale 0 is the no-effect control and ±100 the full control effect
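HFF cells seeded 16 h at 37C, treated with compounds, infected with luciferase-reporter HCMV at MOI 1 PFU/cell; luciferase read at 72 h post infection, normalized to buffer-only and Salinomycin controls.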
Cycloheximide cs – affects cycloheximide protein synthesis inhibition readout, counter-screen; actives 12% (n = 300,000); AID 2314; cell reporter, cycloheximide protein synthesis inhibition counterscreen; max response, %; in the data active means max response mostly above about 13%, no sharp cut-off; inactive means mostly below about 14%; further: read at 38.3 µM for the half of the compounds with a filed dose; 0% is about no effect
Pf growth 48h – P. falciparum growth inhibition at 48 hours (one generation); P. falciparum luciferase growth in erythrocytes, 48 h; Potency, µM (top dose mostly 28.7 µM), without a hit: at the highest dose activity change, negative = inhibition, hits mostly inhibitors; actives 5.9% (n = 310,000); AID 504832; further: potency means the concentration at half of the fitted maximal effect; on the % scale 0 is the no-effect control and ±100 the full control effect
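Luciferase-expressing P. falciparum in infected erythrocytes (2% hematocrit, 0.1% parasitemia final) in RPMI 1640/0.5% Albumax were exposed to compound for 48 hours at 37 C, 5% CO2; growth read as luminescence.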
An asterisk follows results filed as active; i = inactive; ? = inconclusive; nt = no result shown; [ ] = remark or other dose. Most compounds without a hit are left out; they make up all but 21% or so of the library. Unless noted, the call rests on the fitted dose curve; in most records, active means well fitted inhibition curve with a large enough effect; inconclusive means small, poorly fitted or top-dose-only effect, or another doubt; inactive means no such curve, though single readings can be large or run the other way.

SMILES	Shiga inhibitor	HCV inh	Pf growth 96h	HCMV antiviral	Cycloheximide cs	Pf growth 48h
CCO[C@@H]1OC(C(=O)N2CCN(C)CC2)=C[C@H](c2csc3ccccc23)[C@H]1CCCO	-8	5%	?	-7	2	?
Cc1cccc(CSCCNC(=O)Nc2ccccc2)c1	25	-19%	38%	-16	12	?
C=CCSc1nnc2c(n1)[nH]c1c(C)cccc12	60*	7.9µM*	12µM*	-37	40*	nt
c1ccc(Nc2nc(CSc3ncn[nH]3)cs2)cc1	68*	-28%	149%	-26	43*	176%
CCC(C)(C)c1nnc(NC(=O)c2cccc([N+](=O)[O-])c2)s1	76*	27%	38%	32	14*	87%
O=C1C=C(c2cccc(CO)c2)C[C@@H](c2ccc(F)cc2)C1	nt	-14%	2.1µM*	-4	nt	2.3µM*
CCCOP(=O)(c1ccc(N(C)C)cc1)C(Nc1ccccc1)c1ccc(N(C)C)cc1 (stereo unspecified)	18	?	8.3µM*	14	13	2.6µM*
Cc1ccc2c(c1)N(CCC(=O)NCCCN1CCCC1)C(=O)C(C)O2 (stereo unspecified)	8	-12%	0%	-28	-5	-6%
Nc1ncnc2c1ncn2CCc1ccccc1	44*	1%	?	?	29*	22%
COc1cccc(-c2cc(C(=O)Nc3cnn(Cc4ccc(F)cc4)c3)no2)c1	10	-4%	2.1µM*	-40	10	5%
O=C(NCCSc1c[nH]c2ccccc12)c1ccc(Cl)cc1	nt	nt	nt	-11	nt	nt
CC(C)CC(OC(=O)c1ccco1)C(=O)NC1CCCC1 (stereo unspecified)	-2	-17%	2%	6	-2	3%
CCOc1ccc(-c2nnc(-c3cccs3)o2)cc1	130*	?	?	48	45*	89%
CC1(C)Cc2nc3sc4c(SCC(=O)O)ncnc4c3cc2CO1	-7	-11%	?	0	2	0.83µM*
Brc1c(CSc2nnc(-c3ccco3)o2)nc2ccccn12	56	17%	-19%	-2	22*	nt
CC(C)(C)NC(=O)NC(=O)CN1CCN(c2cccc(Cl)c2)CC1	-2	-13%	?	14	1	?
CCCCC(CC)CNC(=O)c1ccc2c(=O)n(Cc3ccc(OC)cc3)c(=O)[nH]c2c1 (stereo unspecified)	nt	nt	nt	-21	nt	nt
COc1ccc(OC)c(NC(=O)Cn2c(-c3ccc(Cl)cc3)noc2=O)c1	20	-22%	173%	26	-4	4.1µM*
Cc1ccc(CNC(=O)CSc2nc3n[nH]c(C)c3c(=N)n2-c2cccc(C)c2)cc1	-6	?	9.3µM*	-37	-2	nt
COC(=O)CNC(c1ccccc1Cl)c1cc(Br)ccc1NS(=O)(=O)c1ccc(C)cc1 (stereo unspecified)	-7	?	-10%	-70*	9	3.3µM*
CCOc1ccc(NC(=O)c2c(NCc3cccnc3)sc3c2CCCC3)cc1	nt	nt	nt	15	nt	nt
CC1N/C(=C\C(=O)c2ccccc2)N(O)C1(C)C (stereo unspecified)	76*	?	162%	15	37*	146%
COc1cccc(NC(=O)CSc2nc3n[nH]c(C)c3c(=N)n2-c2cccc(OC)c2)c1	-10	10µM*	172%	57	2	10µM*
COC(=O)c1cc(NC(=O)/C=C/c2ccc3c(c2)OCO3)cc(C(=O)OC)c1	-2	?	-27%	27	-2	-3%
CCOc1ccc(-c2nc(CN3CCCC(C(=O)N4CCOCC4)C3)c(C)o2)cc1 (stereo unspecified)	31*	-5%	92%	18	18*	?
SMILES	Shiga inhibitor	HCV inh	Pf growth 96h	HCMV antiviral	Cycloheximide cs	Pf growth 48h
c1cnc2nc(-c3ccc4c(c3)OCO4)cn2c1	38*	1%	46%	190	35*	128%
Cn1nc(C(F)(F)F)c(C#N)c1N1CCN(c2ccc(F)cc2)CC1	-21	?	nt	-73*	-1	-24%
N#Cc1c(-c2ccccc2)cc(-c2ccccc2)nc1SCCC(=O)O	-2	11%	?	-23	-1	28%
CSc1nnc(-c2ccc(O)cc2)n1C	-8	nt	?	26	-1	-3%
CC(=O)Oc1ccc(/C=C/c2nc3ccccc3c(=O)o2)cc1	-33	31%	12µM*	-29	-2	168%
COc1cc(CNc2ncn[nH]2)ccc1OCC(=O)NC(C)(C)C	18	2%	14%	10	8	8%
CC(C)CC(=O)Nc1ccnn1C1CCN(C(=O)c2ccc(F)cc2Cl)CC1	14	11%	-3%	-22	6	0%
Oc1c(C(c2ccccc2F)N2CCN(Cc3ccccc3)CC2)sc2nc(-c3ccco3)nn12 (stereo unspecified)	nt	nt	nt	10	nt	nt
COc1cccc(-c2nnn(CC(=O)N(CC(C)C)C3CCS(=O)(=O)C3)n2)c1 (stereo unspecified)	nt	0%	0%	-34	nt	-2%
CC(C)(C)Cc1nc(-c2ccccn2)no1	76*	2%	4%	-18	34*	140%
CCCCOc1ccc(C(=O)Nc2ccc(N3CCN(C(C)=O)CC3)cc2)cc1	-22	-18%	53%	-30	-5	nt
O=C(/C=C/c1ccccc1)Nc1cc(C(=O)O)cc(C(=O)O)c1	-14	5%	14%	11	1	?
COc1ccc(Cl)cc1NC(=O)Nc1ccccc1SC	24	?	38%[5.75 µM]	-14	8	14%[5.75 µM]
CC(=O)c1cccc(NS(=O)(=O)c2ccc(C(=O)Nc3ccccc3)cc2)c1	-22	4.5µM*	34%	-76*	2	16%
O=C1c2ccccc2S(=O)(=O)N1Cc1nc2ccccc2s1	-23	20%	i	-73*	-3	86%
COc1ccc(C[C@@H](NS(=O)(=O)c2ccc(C(=O)O)cc2)C(=O)O)cc1	-10	nt	-5%	nt	10	-27%
Cc1ccc(CN(C(=O)c2ccco2)C2CCS(=O)(=O)C2)cc1 (stereo unspecified)	8	-1%	-17%	-4	-2	-3%
CCC(Cc1ccccc1)NC(=O)c1csc2c1CCCCC2 (stereo unspecified)	nt	nt	nt	-14	nt	nt
CC(C)OC(=O)c1ccc(NC(=O)c2cccc(-n3cnnn3)c2)cc1	nt	?	?	?	nt	12µM*
O=C(NCC1CCCN(C(=O)c2cccnc2)C1)c1ccc(-c2ccccc2)cc1 (stereo unspecified)	4	?	15%	-28	7	-13%
Cc1cc(OCC(=O)Nc2nnc(C3CC3)s2)ccc1Cl	nt	nt	nt	69	nt	nt
Cc1cc(C)c(Cn2c(C)c(CNCc3ccccc3C)c(C(=O)O)c2C)c(C)c1	nt	nt	nt	26	nt	nt
Cc1cnc(CNC(=O)C2CCC(=O)N(Cc3ccc(Cl)cc3)C2)[nH]1 (stereo unspecified)	13	2%	?	29	9	-8%
O=C(CC(Nc1ccccc1)c1ccccc1)C1CC1 (stereo unspecified)	-13	13%	-11%	2	-3	-6%
Cc1cccc(NC(=O)C2CCCN(S(=O)(=O)c3ccc4[nH]c(=O)ccc4c3)C2)n1 (stereo unspecified)	17	?	?	-32	-2	?
CC(C)CCn1c(SCc2ccc(F)cc2Cl)nc2ccsc2c1=O	nt	nt	nt	19	nt	nt
COc1ccccc1NC1=C(Cl)C(=O)N(C2CCCCC2)C1=O	16	13%	-20%	-2	1	?
Cc1ccc(NC(=O)c2ccc3c(=O)n4c(nc3c2)CCC4)cc1S(=O)(=O)N(C)C	nt	?	?	-27	nt	?
COc1ccc(C2/C=C\CN(C(=O)OCC3c4ccccc4-c4ccccc43)CC(=O)N2Cc2cccc(F)c2)cc1 (stereo unspecified)	i	10µM*	nt	-12	8	nt
